# In PubChem BioAssay (NCATS):
# Results filed as inconclusive are left out. Unmarked numbers belong to inactive results. The source made the active and inactive calls. The call rests on the fitted dose curve; in most records, active means well fitted cell-killing curve with a large enough effect; inconclusive means small, poorly fitted or top-dose-only effect; inactive means no such curve, though single readings can be large or run the other way. Positions of bridges follow the written chain, without caps; N, C: chain ends. Non-standard residues stand in square brackets, D forms with d. Residues, ends and D or L forms follow the SMILES beside them. ξ: configuration not given here. *: point of attachment. Octanoyl(6-Me) = CCC(C)CCCCC(=O)*; ξThr(3R) = C[C@@H](O)C(N)C(=O)O; dDab = NCC[C@@H](N)C(=O)O; Dab = NCC[C@H](N)C(=O)O
# Assay: qHTS of pediatric cancer cell lines to identify multiple opportunities for drug repurposing: Primary screen for LAN-5 cells (AID 1347100)
# Details: LAN-5 neuroblastoma viability, CellTiter-Glo luminescence, 48 h; series mostly up to 46 µM; activity change, negative = cytotoxic: at the top concentration
# Source text: Drug repurposing or repositioning has been offered as a strategy for drug development in oncology programs. This approach has special potential for childhood cancers and other rare or orphan diseases, where the expected return on new drug development has been a disincentive to pharmaceuticals.
# In this project we exploit the poly-pharmacology of drugs to discover new indications via phenotypic screening of a panel of 19 well-characterized cell lines derived from solid tumors seen in children and adolescents. The goal is to identify approved drugs with previously unrecognized anticancer properties that has the potential to reveal new mechanisms and biological processes involved in carcinogenesis or drug resistance. We employed a titration-based paradigm (quantitative high-throughput screening or qHTS), where all compounds were tested at multiple concentrations for their effect on cell viability. Concentration-response curves (CRCs) were derived directly from the primary screen, and both potency and efficacy values were used to identify compounds with robust bioactivity profiles. We screened the NIH Chemical Genomics Center (NCGC) Pharmaceutical Collection (NPC) and Mechanism Interrogation Plate (MIPE) small molecule collections of approved and investigational compounds against these cell lines; and measured metabolically active cells after 48 hours of compound treatment as a proxy for cell viability.
# Assay Submitter: Nathalia J. Martinez, National Center for Advancing Translational Sciences, National Institutes of Health, Rockville, MD, USA; email: natalia.martinez@nih.gov
# [1] Shen, M et al. Quantitative high-throughput phenotypic screening of pediatric cancer cell lines identifies multiple opportunities for drug repurposing. Oncotarget 2017 Dec 19;9(4):4758-4772. PMID 29435139.
# The cells were obtained from University of North Carolina (UNC), Pediatric Preclinical Testing Program (PPT), and Coriell Institute (CI).
# qHTS cell viability assay:
# Cells were assayed in growth media at a density of 500-1,000 cells/well. Five microliters of cells were dispensed into 1,536-well, white, solid-bottom, TC-treated plates (Greiner Bio One) using a multidrop dispenser and incubated at 37 degrees C, 5% CO2, under a humidified atmosphere for 5 hours. Twenty-three nanoliters of compounds and controls (neutral control DMSO or positive control bortezomib at final concentration of 2.3 µM) were subsequently transferred by Kalypsys pintool. For primary screens, the MIPE collection was tested at 11-point dilutions (final concentrations range from 0.78 nM to 46 µM) and the NPC collection at 8-point dilutions (final concentrations range from 0.59 nM to 46 µM). Compounds tested in follow-up screens were assayed at 11-point dilutions. Cells were incubated for 48 hours, followed by addition of 3 µL of CellTiter-Glo (Promega). After a 15 min incubation at room temperature, samples were analyzed for luminescence intensity using a ViewLux High-throughput CCD imager equipped with clear filters.
# Potency means the concentration at half of the fitted maximal effect.
Structure (SMILES),"activity change, negative = cytotoxic [%]",Potency
CC(C)OC(=O)[C@H](C)N[P@](=O)(OC[C@H]1O[C@@H](n2ccc(=O)[nH]c2=O)[C@](C)(F)[C@H]1O)Oc1ccccc1,-19,
COc1cc(OC)cc(-c2ccc3ncc4ccc(=O)n(-c5ccc(N6CCNCC6)c(C(F)(F)F)c5)c4c3c2)c1,,2640 nM (active)
CC(=O)N[C@H]1[C@@H]([C@H](O)[C@H](O)CO)OC(C(=O)O)=C[C@@H]1N=C(N)N,-11.5,
Cc1nc(NC(=O)N2CCC[C@@H]2C(N)=O)sc1-c1ccnc(C(C)(C)C(F)(F)F)c1,,5900 nM (active)
CC1(C)[C@H](O[C@H]2O[C@H](C(=O)O)[C@@H](O)[C@H](O)[C@H]2O[C@@H]2O[C@H](C(=O)O)[C@@H](O)[C@H](O)[C@H]2O)CC[C@@]2(C)[C@H]1CC[C@]1(C)[C@H]2C(=O)C=C2[C@H]3C[C@@](C)(C(=O)O)CC[C@]3(C)CC[C@]21C,8.75,
COc1cccc2c1C(=O)c1c(O)c3c(c(O)c1C2=O)C[C@@](O)(C(=O)CO)C[C@@H]3O[C@H]1C[C@H](N)[C@@H](O)[C@H](C)O1,,118 nM (active)
Nc1cccc2c1C(=O)N(C1CCC(=O)NC1=O)C2=O (stereo not given),5.55,
C=C[C@@H]1CN2CCC1C[C@H]2[C@H](O)c1ccnc2ccc(OC)cc12 (stereo not given in full),-13.8,
CCOc1cc2ncc(C#N)c(Nc3ccc(OCc4ccccn4)c(Cl)c3)c2cc1NC(=O)C=CCN(C)C,,1480 nM (active)
CN(C)CCN1C(=O)c2cccc3cc(N)cc(c23)C1=O,,2960 nM (active)
CC(C)(C)c1nc2c3cc[nH]c(=O)c3c3cc(F)ccc3c2[nH]1,,2350 nM (active)
c1cncc(CN2CCC(n3ncc4c(N5CCOCC5)nc(-c5ccc6[nH]ccc6c5)nc43)CC2)c1,,14800 nM (active)
COc1ccc(C=Cc2cc(OC)c(OC)c(OC)c2)cc1NC(=O)[C@H](N)CO,,13.2 nM (active)
CCNC(=O)c1cc2c(-c3cc(OCCN4CCCC4)c(Cl)cc3Cl)nc(N)nc2s1,,1480 nM (active)
CCCCCCCCCCCC(CC1OC(=O)C1CCCCCC)OC(=O)C(CC(C)C)NC=O (stereo not given),-16.5,
O=C(CN1C(=O)C2(CCCC2)NC[C@H]1c1cc(F)cc(F)c1)Nc1ccc2c(c1)C[C@@]1(C2)C(=O)Nc2ncccc21,5.39,
CC(=CC(=O)Nc1ccccc1C(=O)O)c1ccc2ccccc2c1,-13.2,
CC(C)C[C@H](NC(=O)CNC(=O)c1cc(Cl)ccc1Cl)B1OC(=O)CC(CC(=O)O)(C(=O)O)O1 (stereo not given in full),,118 nM (active)
C[C@@]12C(=O)OC(=O)[C@@]1(C)C1CCC2O1,,2350 nM (active)
CCC(C)CCCCC(=O)N[C@@H](CCN)C(=O)NC(C(=O)N[C@H](CCN)C(=O)N[C@@H]1CCNC(=O)C([C@@H](C)O)NC(=O)[C@@H](CCN)NC(=O)[C@@H](CCN)NC(=O)[C@@H](CC(C)C)NC(=O)[C@H](Cc2ccccc2)NC(=O)[C@H](CCN)NC1=O)[C@@H](C)O (stereo partly drawn) ({Octanoyl(6-Me)}-[Dab][ξThr(3R)][dDab][dDab][Dab]F[dL][dDab][dDab][ξThr(3R)]; lactam 4-C),8.51,

Structure (SMILES),"activity change, negative = cytotoxic [%]",Potency
Cn1cc(CNCC2CCN(c3ncc(C(=O)NO)cn3)CC2)c2ccccc21,,52.6 nM (active)
CNC(=O)c1cccc(-c2ccc3c(N4CCOC[C@H]4C)nc(N4CCOC[C@H]4C)nc3n2)c1,,4180 nM (active)
CC(C)N1[N]C(=C2C=c3cc(O)ccc3=N2)c2c(N)ncnc21,,5900 nM (active)
Oc1cc(-c2nc(-c3ccccc3)[nH]c2-c2ccncc2)ccc1Cl,,16600 nM (active)
CCOC(=O)[C@H](CCc1ccccc1)N[C@@H](C)C(=O)N1[C@@H](C(=O)O)C[C@H]2CCC[C@@H]21,,13200 nM (active)
C=CC(=O)Nc1ccc2ncnc(Nc3ccc(OCc4cccc(F)c4)c(Cl)c3)c2c1,,1 nM (active)
CCN(CC)CCCCNc1ncc2c(n1)N(C)C(=O)N(c1c(Cl)c(OC)cc(OC)c1Cl)C2,,20900 nM (active)
CC(=O)N[C@@H]1[C@H](O[C@@H]2c3ccc(c(Cl)c3)Oc3cc4cc(c3O[C@H]3O[C@H](CO)[C@@H](O)[C@H](O)[C@H]3NC(=O)CCCCCCCC(C)C)Oc3ccc(cc3Cl)C[C@H]3NC(=O)[C@H](N)c5ccc(O)c(c5)Oc5cc(O)cc(c5)[C@H](NC3=O)C(=O)N[C@H]4C(=O)N[C@H]3C(=O)N[C@@H]2C(=O)N[C@@H](C(=O)O)c2cc(O)cc(O[C@H]4O[C@H](CO)[C@@H](O)[C@H](O)[C@H]4O)c2-c2cc3ccc2O)O[C@H](CO)[C@@H](O)[C@@H]1O,-11.4,
CCc1c(O)cc(O)c(C(=O)c2ccc(OCCN3CCOCC3)c(OC)c2)c1CC(=O)N(CCOC)CCOC,,590 nM (active)
CCOC(=O)N1CCN([N+]([O-])=NOc2ccc([N+](=O)[O-])cc2C#N)CC1,,4180 nM (active)
O=C1NC(=O)[C@@H](c2cn3c4c(cccc24)CCC3)[C@H]1c1c[nH]c2ccccc12,,332 nM (active)
C[C@@H](Oc1ccc2[nH]nc(C=Cc3cnn(CCO)c3)c2c1)c1c(Cl)cncc1Cl,,4180 nM (active)
CC(=O)N1CCN(c2ccc(OCc3nn(C)c(C)c3-c3cccc4c(CCCOc5cccc6ccccc56)c(C(=O)O)n(Cc5cccnc5)c34)cc2)CC1,,148 nM (active)
C=CC(=O)N1CCc2ccc(-n3c(=O)ccc4cnc5ccc(-c6cnn(C)c6)cc5c43)cc21,,2350 nM (active)
CC(=O)NCC(=O)N1[C@H]2CC[C@H]1c1cc(Nc3ncc(C(F)(F)F)c(NC4CCC4)n3)ccc12,,33.2 nM (active)
C=C1C[C@@]2(O)O[C@@]3(C[C@H]2C(C)C)[C@H](C)CC[C@H]13,10.1,
COC(=O)[C@H](CCCN=C(N)N)NS(=O)(=O)c1ccc(C)cc1,12.3,
CN(C)c1ccc(C(=O)NCCCCCCC(=O)NO)cc1,,132 nM (active)
O=C(O)c1ccc(Nc2ncc3c(n2)-c2ccc(Cl)cc2C(c2c(F)cccc2F)=NC3)cc1,,29.6 nM (active)
Cc1cc(-c2nnc3n2CCCCC3)c(C)n1-c1ccccc1,1.08,
